Reference: PubChem BioAssay (NCATS)
“And” between values parts separate entries of the source, which are not always exact repeats. Equal entries are not always repeated. Results filed as inconclusive are left out. The source made the active and inactive calls. Unless noted, the call rests on the fitted dose curve; in most records, active means well fitted curve in the direction sought with a large enough effect; inconclusive means small, poorly fitted or top-dose-only effect, or another doubt; inactive means no such curve, though single readings can be large; an effect the other way counts as inactive or inconclusive.

Legend:
[1] = Cell Viability - SK-N-SH (AID 435; calls by dose curve;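 further: potency means the concentration at half of the fitted maximal effect; compound exposure lasted 40 h at 37 °C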); details: SK-N-SH neuroblastoma cell viability qHTS
How it was run: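 CellTiter-Glo ATP luminescence, 20 min RT read; cells pre-plated 5 hr, compound 40 hr at 37 °C, 1500 cells/well, complete medium. Normalized DMSO = 0, 100 uM tamoxifen = 100% inhibition; Hill-fit AC50.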

[2] = Cell Viability - LYMP2-005 (AID 967); details: LYMP2-005 lymphoblastoid cell viability; series mostly up to 92.2 µM;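 further: plate controls were DMSO only for no effect and 92 µM tetraoctylammonium bromide control for full effect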
How it was run: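 Steps: seed 2500 LYMP2-005 cells/well, incubate 5 h at 37 C, add compound, incubate 24 h at 37 C, add CellTiter-Glo, wait 30 min at RT, read luminescence. Concentration-response data fitted to Hill equation for AC50.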

[3] = Cell Viability - LYMP2-021 (AID 974); details: LYMP2-021 lymphoblastoid cells viability; series mostly up to 92.2 µM;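 further: compound exposure lasts 24 hours at 37 °C; on the % scale 0 is the no-effect control and ±100 the full control effect; nearly all actives have a fitted effect of over 55% in size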
How it was run: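 Human lymphoblastoid cells (2500/well) were preincubated 5 hr at 37 C, then exposed to compounds for 24 hr at 37 C in complete medium. Intracellular ATP was read by CellTiter-Glo luminescence; AC50 came from Hill-equation fits of concentration-response data.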

[4] = Cell Viability - LYMP2-023 (AID 975); details: LYMP2-023 lymphoblastoid cell viability; series mostly up to 92.2 µM;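 further: cellular ATP measured by luciferase luminescence as viability proxy; plate controls were DMSO only for no effect and 92 µM tetraoctylammonium bromide control for full effect; nearly all actives have a fitted effect of over 55% in size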
How it was run: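 Human lymphoblastoid cells (2500/well) were preincubated 5 hr at 37 C, then exposed to compounds for 24 hr at 37 C in complete medium. Cellular ATP was read by CellTiter-Glo luminescence, and AC50 came from Hill-equation fits.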

[5] = Cell Viability - LYMP2-002 (AID 977); details: LYMP2-002 lymphoblastoid cell viability, qHTS; series mostly up to 92.2 µM;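 further: plate controls were DMSO only for no effect and 92 µM tetraoctylammonium bromide for full effect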
How it was run: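 Luminescent ATP readout (CellTiter-Glo, 30 min room temperature) after 24 h compound exposure at 37 C of a human lymphoblastoid line, 2500 cells/well. AC50 values derived by standard Hill fitting of qHTS concentration-response data.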

[6] = Cell Viability - LYMP2-020 (AID 986); details: series mostly up to 92.2 µM;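 further: plate controls were DMSO only for no effect and tetraoctylammonium bromide at 92 µM for full effect; nearly all actives have a fitted effect of over 55% in size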
How it was run: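 Human lymphoblastoid cells, 2500/well, were pre-incubated 5 hr at 37 C, then exposed to compounds for 24 hr at 37 C in complete medium. Intracellular ATP was read by CellTiter-Glo luminescence, and AC50 was derived by Hill fitting of concentration-response data.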

[7] = Cell Viability - LYMP1-002 - Assay at 24 hr (AID 993); details: LYMP1-002 lymphoblastoid cells viability; series mostly up to 92.2 µM; further: on the % scale 0 is the no-effect control and ±100 the full control effect
How it was run: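 Human lymphoblastoid LYMP1-002 cells, 2500/well in complete medium, were treated with compounds for 24 h at 37 C; intracellular ATP was read by CellTiter-Glo luminescence. AC50 values came from Hill-equation fits of qHTS concentration-response data.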

[8] = target: Peroxisome proliferator-activated receptor delta (Homo sapiens) (UniProt Q03181); assay: qHTS assay for small molecule agonists of peroxisome proliferator-activated receptor delta signaling (AID 588534; calls by dose curve;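 further: 0% = DMSO basal wells and 100% = positive control agonist at 10 µM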); details: HEK293T PPARdelta-UAS-bla, beta-lactamase ratio, 18 h; series mostly up to 76.7 µM
Sequence of Peroxisome proliferator-activated receptor delta (Homo sapiens) (Q03181 whole entry, looked up): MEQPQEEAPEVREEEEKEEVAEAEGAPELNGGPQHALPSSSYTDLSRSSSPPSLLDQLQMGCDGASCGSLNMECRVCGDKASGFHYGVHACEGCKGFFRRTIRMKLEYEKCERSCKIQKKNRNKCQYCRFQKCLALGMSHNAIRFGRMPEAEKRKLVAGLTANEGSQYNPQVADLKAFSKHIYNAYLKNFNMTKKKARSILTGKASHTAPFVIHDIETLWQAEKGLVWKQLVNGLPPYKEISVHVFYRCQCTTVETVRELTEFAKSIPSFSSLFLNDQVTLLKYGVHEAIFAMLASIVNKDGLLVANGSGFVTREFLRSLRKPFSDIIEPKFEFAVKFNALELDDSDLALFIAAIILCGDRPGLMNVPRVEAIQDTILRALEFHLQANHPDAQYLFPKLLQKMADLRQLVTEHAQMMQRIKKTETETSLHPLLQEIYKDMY
How it was run: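 Cell-based beta-lactamase reporter assay run in agonist mode: cells seeded and incubated 5 hrs at 37 C, compounds added and incubated 18 hrs at 37 C. CCF4 dye fluorescence read after 2 hrs at RT; EC50 and efficacy from Hill fits.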

[9] = target: Retinoic acid receptor RXR-alpha (Homo sapiens) (UniProt P19793); assay: qHTS assay for small molecule antagonists of retinoid X receptor alpha signaling (AID 588546; active means well fitted inhibition curve with a large enough effect in the signal ratio, with a control signal flat, not every such curve was filed as active; the % refers to the signal ratio;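 further: cells stimulated with 9-cis-retinoic acid as agonist; on the % scale 0 is the no-effect control and ±100 the full control effect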); details: HEK293T RXRa-UAS-bla, beta-lactamase ratio, antagonist mode
Sequence of Retinoic acid receptor RXR-alpha (Homo sapiens) (P19793 whole entry, looked up): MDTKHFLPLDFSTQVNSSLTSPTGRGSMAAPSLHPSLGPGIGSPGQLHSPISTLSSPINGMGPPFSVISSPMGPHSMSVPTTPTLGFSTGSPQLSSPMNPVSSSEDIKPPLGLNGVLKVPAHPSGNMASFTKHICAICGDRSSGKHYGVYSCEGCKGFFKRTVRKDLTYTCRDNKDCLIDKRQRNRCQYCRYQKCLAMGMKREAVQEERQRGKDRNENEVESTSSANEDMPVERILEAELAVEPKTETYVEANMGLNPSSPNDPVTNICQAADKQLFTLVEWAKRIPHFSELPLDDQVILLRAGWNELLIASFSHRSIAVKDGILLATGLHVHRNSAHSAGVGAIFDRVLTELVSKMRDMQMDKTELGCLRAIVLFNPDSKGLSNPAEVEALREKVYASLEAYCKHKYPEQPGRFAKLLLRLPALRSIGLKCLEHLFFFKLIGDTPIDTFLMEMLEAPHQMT
How it was run: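 Beta-lactamase reporter inhibition, read as CCF4 fluorescence ratio (ex 405, em 460/530 nm) after 2 h at RT. HEK293T UAS-bla cells, 2500/well, were stimulated with 9-cis-RA at 500 or 100 nM final alongside test compound for 18 h at 37 C.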

[10] = qHTS assay for small molecule agonists of the antioxidant response element (ARE) signaling pathway (AID 651741; active means well fitted activation curve with a large enough effect in the signal ratio; the % refers to the signal ratio; further: potency means the concentration at half of the fitted maximal effect; on activation: % of control where 0% means no effect); details: HepG2 ARE-bla reporter, beta-lactamase FRET ratio, 16 h; series mostly up to 96 µM
How it was run: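 ARE-bla HepG2 cells (beta-lactamase reporter under ARE control) were plated at 2,000 cells/well, preincubated 5 h at 37 C/5% CO2, then treated with DMSO-dissolved compounds for 16 h at 37 C; LiveBLAzer B/G FRET substrate added, fluorescence read after 2 h at room temperature.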

[11] = qHTS assay for small molecule antagonists of the retinoid-related orphan receptor gamma (ROR-gamma) signaling pathway - cell viability counter screen (AID 720652; active means well fitted curve in the direction sought with a large enough effect in the repeat runs; an effect the other way counts as inactive or inconclusive;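 further: CHO reporter cells with doxycycline-induced ROR-gamma expression; compound exposure lasted 16 hr before ATP read; on the % scale 0 is the no-effect control and ±100 the full control effect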); details: RORgamma reporter cell line viability counter screen; series mostly up to 92.2 µM
How it was run: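 Counter screen in CHO cells carrying TET-inducible ROR-gamma and an ROR response element-luciferase reporter; cells plated 5 hr, compound pinned, doxycycline added, then 16 hr at 37 C. Viability read as intracellular ATP by CellTiter-Glo luminescence.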

[12] = Cell Viability - HUV-EC-C (AID 542); details: HUV-EC-C endothelial cell viability, qHTS; series mostly up to 92.2 µM; further: on the % scale 0 is the no-effect control and ±100 the full control effect; nearly all actives have a fitted effect of over 35% in size
How it was run: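 HUV-EC-C normal human vascular endothelial cells, 1000 cells/well, pre-incubated 5 hr at 37 °C, then exposed to compounds for 40 hr at 37 °C in complete medium. Viability measured as intracellular ATP by CellTiter-Glo luminescence; AC50 from Hill fits.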

[13] = Cell Viability - Renal Proximal Tubule (AID 545); details: renal proximal tubule cells viability; series mostly up to 91.7 µM;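 further: 0% = DMSO only and -100% = 100 µM tamoxifen; nearly all actives have a fitted effect of over 40% in size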
How it was run: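 Rat kidney proximal tubule cells, freshly isolated; 1000 cells/well, 5 hr settle, compound 40 hr 37 °C. CellTiter-Glo 20 min RT, luminescence read. AC50 by standard Hill fit.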

[14] = Cell Viability - LYMP2-011 (AID 969); details: LYMP2-011 lymphoblastoid cells viability; series mostly up to 92.2 µM;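 further: 0% = DMSO only and full inhibition = 92 µM tetraoctylammonium bromide; nearly all actives have a fitted effect of over 60% in size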
How it was run: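 Human lymphoblastoid cells (2500/well) were plated in complete medium, preincubated 5 hr at 37 C, then exposed to compounds for 24 hr at 37 C. Intracellular ATP was read by CellTiter-Glo luminescence, and AC50 came from Hill-equation concentration-response fits.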

[15] = Cell Viability - LYMP2-013 (AID 970); details: LYMP2-013 lymphoblastoid cells viability; series mostly up to 92.2 µM;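 further: 0% = DMSO only and full inhibition = tetraoctylammonium bromide control; nearly all actives have a fitted effect of over 55% in size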
How it was run: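 Human lymphoblastoid cells, 2500/well, were preincubated 5 hr at 37 C, then treated with compounds for 24 hr at 37 C in complete medium. Intracellular ATP was read by CellTiter-Glo luminescence; AC50 from Hill-equation fits of concentration-response data.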

[16] = Cell Viability - LYMP2-015 (AID 971); details: LYMP2-015 lymphoblastoid cell viability; series mostly up to 92.2 µM
How it was run: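 Human lymphoblastoid cells (2500/well) in complete medium were preincubated 5 hr at 37 C, then compound-treated 24 hr at 37 C. Intracellular ATP was read by CellTiter-Glo luminescence after 30 min at room temperature; AC50 came from Hill-equation concentration-response fits.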

[17] = Cell Viability - LYMP2-010 (AID 981); details: LYMP2-010 lymphoblastoid cell viability, qHTS; series mostly up to 92.2 µM
How it was run: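 Human lymphoblastoid LYMP2-010 cells (2500/well) were preincubated 5 hr at 37 C, then exposed to compounds for 24 hr at 37 C in complete medium. Intracellular ATP was measured by CellTiter-Glo luminescence after 30 min at room temperature; AC50 from Hill-fitted concentration-response.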

[18] = qHTS assay for small molecule activators of the nuclear factor-kappa B (NF-kB) signaling pathway (AID 651749; active means well fitted activation curve with a large enough effect in the signal ratio; the % refers to the signal ratio; further: % of control where 0% means no effect); details: NF-kB-bla ME-180 cells, beta-lactamase FRET ratio, 16 h; stronger effect = higher value
How it was run: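 ME-180 cells stably carrying a beta-lactamase reporter under an NF-kB response element were exposed to compound or DMSO vehicle for 16 hr at 37C, 5% CO2. Pathway activation was read by FRET, since reporter expression disrupts FRET.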

[19] = target: Nuclear receptor subfamily 1 group I member 2 (Rattus norvegicus) (UniProt Q9R1A7); assay: qHTS assay for small molecule activators of the rat pregnane X receptor (rPXR) signaling pathway (AID 651751; call rule not given here; further: 0% is about no effect); details: rPXR reporter cells, luciferase (One-Glo), 24 h
Sequence of Nuclear receptor subfamily 1 group I member 2 (Rattus norvegicus) (Q9R1A7 whole entry, looked up): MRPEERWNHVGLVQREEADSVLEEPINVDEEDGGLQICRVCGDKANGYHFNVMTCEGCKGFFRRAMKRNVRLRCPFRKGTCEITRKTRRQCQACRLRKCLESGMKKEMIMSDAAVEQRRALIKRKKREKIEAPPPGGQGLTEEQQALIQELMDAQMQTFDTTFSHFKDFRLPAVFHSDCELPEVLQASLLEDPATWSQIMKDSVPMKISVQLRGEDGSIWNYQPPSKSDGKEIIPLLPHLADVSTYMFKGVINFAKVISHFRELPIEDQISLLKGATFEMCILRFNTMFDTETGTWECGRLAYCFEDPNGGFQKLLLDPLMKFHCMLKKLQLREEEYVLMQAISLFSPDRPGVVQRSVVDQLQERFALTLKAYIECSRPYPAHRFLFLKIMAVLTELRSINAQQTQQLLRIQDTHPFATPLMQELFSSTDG

[20] = qHTS assay for small molecule activators of the human pregnane X receptor (PXR) signaling pathway (AID 720659; call rule not given here; further: 0% is about no effect); details: DPX-2 HepG2 CYP3A4-luciferase, 24 h; series mostly up to 92.3 µM

COC(=O)Nc1nc2ccccc2[nH]1
active: Potency [10] 61.1 µM
inactive: Potency [1] > 92 µM | Potency [2] | Potency [3] | Potency [4] | Potency [5] | Potency [6] | Potency [7] | outcome [8] | max response [9] -21.4% | Potency [11]

ClC(Cl)(Cl)C(Cl)(Cl)Cl
inactive: Potency [1] > 92 µM | Potency [12] | outcome [13] | Potency [2] | Potency [14] | Potency [15] | Potency [16] | Potency [3] | Potency [4] | Potency [5] | Potency [17] | Potency [6] | Potency [7] | max response [9] 8.66% | activation [18] 0.631% | Potency [11] | max response [19] 6.05% | outcome [20]

c1ccc(Nc2ccc(Nc3ccccc3)cc2)cc1
inactive: Potency [1] > 92 µM | Potency [12] | Potency [2] | Potency [16] | Potency [3] | Potency [4] | Potency [5] | Potency [6] | outcome [8] | max response [9] -13.3% | Potency [11]

COc1ccc(C=O)cc1
inactive: Potency [1] > 92 µM | outcome [13] | Potency [2] | Potency [14] | Potency [15] | Potency [3] | Potency [4] | Potency [17] | Potency [6] | Potency [7] | outcome [8] | max response [9] 14.5% | Potency [10] | activation [18] -0.721% | Potency [11] | max response [19] 2.55% | outcome [20]

CCCCOC(C)=O
inactive: Potency [12] | Potency [2] | Potency [15] | Potency [16] | Potency [3] | Potency [4] | Potency [5] | Potency [17] | Potency [6] | outcome [8] | max response [9] 10.8% | Potency [10] | activation [18] -1.17% | Potency [11]

CC(C#N)CCC#N (centres undefined)
inactive: Potency [1] > 92 µM | Potency [12] | outcome [13] | Potency [14] | Potency [15] | Potency [4] | Potency [5] | Potency [6] | Potency [7] | outcome [8] | max response [9] -1.63% | Potency [10] | activation [18] 0.705% | Potency [11] | max response [19] 3.89% | outcome [20]

ClCC(Cl)CCl
inactive: Potency [1] > 92 µM | Potency [12] | outcome [13] | Potency [2] | Potency [14] | Potency [15] | Potency [16] | Potency [3] | Potency [4] | Potency [5] | Potency [17] | Potency [6] | Potency [7] | outcome [8] | max response [9] 11.2% and -5.45% | Potency [10] | Potency [11] | max response [19] 8.27% and 1.68% | outcome [20]

Nc1ccccc1-c1ccccc1
active: Potency [10] 42.2 µM
inactive: Potency [1] > 92 µM | Potency [12] | outcome [13] | Potency [2] | Potency [15] | Potency [16] | Potency [3] | Potency [4] | Potency [17] | Potency [6] | Potency [7] | outcome [8] | max response [9] -19.9% | activation [18] -2.55% | Potency [11] | max response [19] 0.403% | outcome [20]
